Here are results for 6 molecules from ChEMBL document CHEMBL1961873, “Compounds: GSK PKIS; Assays: Nanosyn kinase panel” (2012).

Assay [1] has as its target T1, Tyrosine-protein kinase ITK/TSK (Homo sapiens) (UniProt Q08881).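 Note: values are mean percent inhibition of ITK from the GSK PKIS screen.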
T1 sequence (whole entry): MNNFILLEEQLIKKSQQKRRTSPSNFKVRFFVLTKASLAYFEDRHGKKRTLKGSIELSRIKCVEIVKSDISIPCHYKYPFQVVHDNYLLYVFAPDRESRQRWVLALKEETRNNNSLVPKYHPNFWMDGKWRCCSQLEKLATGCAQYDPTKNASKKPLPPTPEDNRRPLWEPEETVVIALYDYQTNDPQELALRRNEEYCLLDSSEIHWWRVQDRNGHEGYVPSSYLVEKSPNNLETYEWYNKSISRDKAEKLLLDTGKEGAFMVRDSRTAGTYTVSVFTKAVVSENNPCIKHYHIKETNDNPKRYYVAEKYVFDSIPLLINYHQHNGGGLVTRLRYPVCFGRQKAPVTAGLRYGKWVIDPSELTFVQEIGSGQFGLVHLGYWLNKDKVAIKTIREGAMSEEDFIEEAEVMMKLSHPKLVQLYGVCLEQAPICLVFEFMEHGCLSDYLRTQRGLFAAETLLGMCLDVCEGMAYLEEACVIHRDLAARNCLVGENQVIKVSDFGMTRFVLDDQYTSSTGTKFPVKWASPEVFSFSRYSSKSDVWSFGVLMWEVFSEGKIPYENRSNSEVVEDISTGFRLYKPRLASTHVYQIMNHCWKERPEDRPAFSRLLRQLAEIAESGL
The settings on record: at 1 µM.

For assay [2], the target named is Tyrosine-protein kinase JAK1 (Homo sapiens) (UniProt P23458). The settings on record: at 0.1 µM.
Sequence of Tyrosine-protein kinase JAK1 (Homo sapiens) (P23458 whole entry): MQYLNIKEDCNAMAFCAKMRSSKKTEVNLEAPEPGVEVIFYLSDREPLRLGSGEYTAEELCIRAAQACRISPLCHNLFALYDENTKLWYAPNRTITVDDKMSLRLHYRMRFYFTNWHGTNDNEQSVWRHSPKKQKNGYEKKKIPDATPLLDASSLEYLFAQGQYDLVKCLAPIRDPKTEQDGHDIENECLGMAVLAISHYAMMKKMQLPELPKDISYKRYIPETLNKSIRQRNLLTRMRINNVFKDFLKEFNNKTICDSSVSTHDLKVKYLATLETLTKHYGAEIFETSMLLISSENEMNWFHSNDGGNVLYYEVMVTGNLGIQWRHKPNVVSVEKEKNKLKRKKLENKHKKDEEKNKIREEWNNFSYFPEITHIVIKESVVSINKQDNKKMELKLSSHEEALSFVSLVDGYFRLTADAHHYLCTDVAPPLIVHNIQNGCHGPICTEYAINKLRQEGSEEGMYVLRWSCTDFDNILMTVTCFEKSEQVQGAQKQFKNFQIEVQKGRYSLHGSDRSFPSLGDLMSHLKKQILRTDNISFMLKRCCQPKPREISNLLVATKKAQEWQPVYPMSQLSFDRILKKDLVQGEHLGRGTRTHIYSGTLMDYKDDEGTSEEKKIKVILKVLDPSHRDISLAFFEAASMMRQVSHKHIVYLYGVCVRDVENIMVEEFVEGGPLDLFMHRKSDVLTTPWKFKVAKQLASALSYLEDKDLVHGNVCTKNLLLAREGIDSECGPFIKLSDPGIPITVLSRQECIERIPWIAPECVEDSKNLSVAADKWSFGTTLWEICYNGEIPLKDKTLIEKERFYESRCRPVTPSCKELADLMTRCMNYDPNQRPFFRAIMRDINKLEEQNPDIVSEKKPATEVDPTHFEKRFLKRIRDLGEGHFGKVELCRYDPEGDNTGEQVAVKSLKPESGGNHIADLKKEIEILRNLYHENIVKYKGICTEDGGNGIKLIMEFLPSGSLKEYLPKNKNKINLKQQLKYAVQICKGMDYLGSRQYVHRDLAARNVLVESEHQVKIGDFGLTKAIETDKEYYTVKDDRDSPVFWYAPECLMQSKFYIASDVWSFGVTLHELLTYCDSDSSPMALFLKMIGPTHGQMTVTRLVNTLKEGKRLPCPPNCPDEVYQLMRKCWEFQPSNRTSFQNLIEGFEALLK
The target is the same in assay [3]. The settings on record: at 1 µM.
Assay [4] deals with Tyrosine-protein kinase JAK2 (Homo sapiens) (UniProt O60674). The settings on record: at 0.1 µM.
Sequence of Tyrosine-protein kinase JAK2 (Homo sapiens) (O60674 whole entry): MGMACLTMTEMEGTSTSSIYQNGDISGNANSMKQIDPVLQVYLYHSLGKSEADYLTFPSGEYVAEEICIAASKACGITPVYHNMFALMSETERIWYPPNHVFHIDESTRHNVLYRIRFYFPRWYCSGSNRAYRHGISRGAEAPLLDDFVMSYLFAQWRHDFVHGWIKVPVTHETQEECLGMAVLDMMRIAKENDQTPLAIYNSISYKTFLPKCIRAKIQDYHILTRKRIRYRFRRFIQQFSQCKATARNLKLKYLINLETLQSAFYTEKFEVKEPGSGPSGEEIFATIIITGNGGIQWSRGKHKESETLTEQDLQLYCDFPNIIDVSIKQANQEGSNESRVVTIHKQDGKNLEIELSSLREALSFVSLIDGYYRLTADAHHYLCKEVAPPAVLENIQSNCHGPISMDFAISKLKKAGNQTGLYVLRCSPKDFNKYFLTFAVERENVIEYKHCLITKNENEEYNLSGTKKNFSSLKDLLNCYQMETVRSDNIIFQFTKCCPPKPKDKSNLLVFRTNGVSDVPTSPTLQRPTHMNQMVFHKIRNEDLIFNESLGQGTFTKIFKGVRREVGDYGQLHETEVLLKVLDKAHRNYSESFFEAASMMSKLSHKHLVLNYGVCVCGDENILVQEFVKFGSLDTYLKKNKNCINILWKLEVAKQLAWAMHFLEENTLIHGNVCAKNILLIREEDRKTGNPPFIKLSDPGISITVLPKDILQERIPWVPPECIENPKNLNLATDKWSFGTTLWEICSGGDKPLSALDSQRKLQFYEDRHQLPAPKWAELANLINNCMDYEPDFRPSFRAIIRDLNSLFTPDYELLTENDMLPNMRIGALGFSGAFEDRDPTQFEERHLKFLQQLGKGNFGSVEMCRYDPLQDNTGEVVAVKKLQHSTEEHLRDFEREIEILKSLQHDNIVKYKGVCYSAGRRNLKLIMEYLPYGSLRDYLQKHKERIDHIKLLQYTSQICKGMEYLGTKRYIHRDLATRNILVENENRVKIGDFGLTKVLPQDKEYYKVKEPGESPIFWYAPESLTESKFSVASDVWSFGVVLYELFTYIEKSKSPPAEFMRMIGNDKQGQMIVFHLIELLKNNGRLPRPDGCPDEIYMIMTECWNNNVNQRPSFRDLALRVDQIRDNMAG
Assay [5] shares this target. The settings on record: at 1 µM.
For assay [6], the target named is T2, Tyrosine-protein kinase JAK3 (Homo sapiens) (UniProt P52333).
T2 sequence (whole entry): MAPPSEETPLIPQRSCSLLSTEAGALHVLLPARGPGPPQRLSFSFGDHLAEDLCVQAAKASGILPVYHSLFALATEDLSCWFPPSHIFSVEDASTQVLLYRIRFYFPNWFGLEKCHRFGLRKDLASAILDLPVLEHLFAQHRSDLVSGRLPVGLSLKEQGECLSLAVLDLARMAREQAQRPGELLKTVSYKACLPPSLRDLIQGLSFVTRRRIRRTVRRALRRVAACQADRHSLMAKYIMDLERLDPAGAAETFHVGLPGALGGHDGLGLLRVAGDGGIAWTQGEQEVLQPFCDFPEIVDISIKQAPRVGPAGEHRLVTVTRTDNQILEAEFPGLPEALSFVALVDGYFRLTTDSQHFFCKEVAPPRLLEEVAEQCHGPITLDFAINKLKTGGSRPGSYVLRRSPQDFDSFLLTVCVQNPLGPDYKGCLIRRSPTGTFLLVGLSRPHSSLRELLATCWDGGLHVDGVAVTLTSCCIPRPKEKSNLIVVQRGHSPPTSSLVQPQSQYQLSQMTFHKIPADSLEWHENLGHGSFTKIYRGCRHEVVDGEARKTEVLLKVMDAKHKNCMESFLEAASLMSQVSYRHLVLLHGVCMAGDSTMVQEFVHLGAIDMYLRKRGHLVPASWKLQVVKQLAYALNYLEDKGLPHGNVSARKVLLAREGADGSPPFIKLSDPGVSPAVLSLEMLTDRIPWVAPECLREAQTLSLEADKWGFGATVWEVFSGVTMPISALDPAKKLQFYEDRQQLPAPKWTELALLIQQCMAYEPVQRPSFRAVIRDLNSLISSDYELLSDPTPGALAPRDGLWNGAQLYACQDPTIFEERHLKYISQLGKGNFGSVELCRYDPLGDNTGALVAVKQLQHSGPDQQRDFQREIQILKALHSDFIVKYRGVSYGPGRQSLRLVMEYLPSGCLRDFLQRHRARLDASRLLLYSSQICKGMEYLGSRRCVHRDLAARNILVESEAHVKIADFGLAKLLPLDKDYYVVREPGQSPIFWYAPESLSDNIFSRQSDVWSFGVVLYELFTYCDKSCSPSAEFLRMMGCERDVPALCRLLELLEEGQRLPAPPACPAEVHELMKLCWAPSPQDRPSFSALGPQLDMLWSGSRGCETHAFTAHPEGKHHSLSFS
The settings on record: at 0.1 µM.

The target of assay [7] is T2, Tyrosine-protein kinase JAK3 (Homo sapiens). The settings on record: at 1 µM.
Assay [8] deals with Vascular endothelial growth factor receptor 2 (Homo sapiens) (UniProt P35968). The settings on record: at 0.1 µM.
Sequence of Vascular endothelial growth factor receptor 2 (Homo sapiens) (P35968 whole entry): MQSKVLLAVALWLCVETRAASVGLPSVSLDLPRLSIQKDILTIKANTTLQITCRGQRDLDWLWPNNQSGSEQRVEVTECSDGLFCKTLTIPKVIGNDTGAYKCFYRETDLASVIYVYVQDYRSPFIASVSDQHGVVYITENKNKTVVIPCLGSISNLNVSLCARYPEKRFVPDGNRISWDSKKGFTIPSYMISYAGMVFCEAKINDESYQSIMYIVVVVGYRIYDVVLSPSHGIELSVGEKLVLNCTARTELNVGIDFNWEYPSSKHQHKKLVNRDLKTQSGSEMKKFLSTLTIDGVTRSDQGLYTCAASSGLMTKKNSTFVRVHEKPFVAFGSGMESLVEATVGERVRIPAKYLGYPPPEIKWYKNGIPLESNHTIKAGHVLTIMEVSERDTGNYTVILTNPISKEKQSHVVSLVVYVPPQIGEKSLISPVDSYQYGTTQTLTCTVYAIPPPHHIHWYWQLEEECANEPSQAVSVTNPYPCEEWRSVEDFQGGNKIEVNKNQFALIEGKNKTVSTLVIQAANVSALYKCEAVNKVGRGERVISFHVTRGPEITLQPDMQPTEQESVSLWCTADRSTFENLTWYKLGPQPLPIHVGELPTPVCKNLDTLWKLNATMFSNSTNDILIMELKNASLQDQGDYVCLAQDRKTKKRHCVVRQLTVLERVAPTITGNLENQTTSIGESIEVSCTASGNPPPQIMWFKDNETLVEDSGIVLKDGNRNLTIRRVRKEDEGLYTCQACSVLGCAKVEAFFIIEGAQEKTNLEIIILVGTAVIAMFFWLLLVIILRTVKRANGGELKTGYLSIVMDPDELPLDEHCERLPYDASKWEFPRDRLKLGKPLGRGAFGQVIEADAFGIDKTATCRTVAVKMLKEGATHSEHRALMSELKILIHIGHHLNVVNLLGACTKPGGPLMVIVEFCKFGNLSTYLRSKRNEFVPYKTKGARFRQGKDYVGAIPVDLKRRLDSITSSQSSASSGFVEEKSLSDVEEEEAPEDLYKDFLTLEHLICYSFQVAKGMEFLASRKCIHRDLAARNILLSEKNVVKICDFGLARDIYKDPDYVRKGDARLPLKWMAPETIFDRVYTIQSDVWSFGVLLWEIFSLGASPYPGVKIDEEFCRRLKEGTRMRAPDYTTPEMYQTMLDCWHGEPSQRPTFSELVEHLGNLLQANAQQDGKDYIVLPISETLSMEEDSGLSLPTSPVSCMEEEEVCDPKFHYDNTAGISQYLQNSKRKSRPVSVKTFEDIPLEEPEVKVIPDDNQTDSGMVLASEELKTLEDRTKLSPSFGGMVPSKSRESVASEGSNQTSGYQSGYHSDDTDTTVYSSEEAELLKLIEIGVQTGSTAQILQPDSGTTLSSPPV
Assay [9] shares this target. The settings on record: at 1 µM.
Assay [10] deals with Mast/stem cell growth factor receptor Kit (Homo sapiens) (UniProt P10721). The settings on record: at 0.1 µM.
Sequence of Mast/stem cell growth factor receptor Kit (Homo sapiens) (P10721 whole entry): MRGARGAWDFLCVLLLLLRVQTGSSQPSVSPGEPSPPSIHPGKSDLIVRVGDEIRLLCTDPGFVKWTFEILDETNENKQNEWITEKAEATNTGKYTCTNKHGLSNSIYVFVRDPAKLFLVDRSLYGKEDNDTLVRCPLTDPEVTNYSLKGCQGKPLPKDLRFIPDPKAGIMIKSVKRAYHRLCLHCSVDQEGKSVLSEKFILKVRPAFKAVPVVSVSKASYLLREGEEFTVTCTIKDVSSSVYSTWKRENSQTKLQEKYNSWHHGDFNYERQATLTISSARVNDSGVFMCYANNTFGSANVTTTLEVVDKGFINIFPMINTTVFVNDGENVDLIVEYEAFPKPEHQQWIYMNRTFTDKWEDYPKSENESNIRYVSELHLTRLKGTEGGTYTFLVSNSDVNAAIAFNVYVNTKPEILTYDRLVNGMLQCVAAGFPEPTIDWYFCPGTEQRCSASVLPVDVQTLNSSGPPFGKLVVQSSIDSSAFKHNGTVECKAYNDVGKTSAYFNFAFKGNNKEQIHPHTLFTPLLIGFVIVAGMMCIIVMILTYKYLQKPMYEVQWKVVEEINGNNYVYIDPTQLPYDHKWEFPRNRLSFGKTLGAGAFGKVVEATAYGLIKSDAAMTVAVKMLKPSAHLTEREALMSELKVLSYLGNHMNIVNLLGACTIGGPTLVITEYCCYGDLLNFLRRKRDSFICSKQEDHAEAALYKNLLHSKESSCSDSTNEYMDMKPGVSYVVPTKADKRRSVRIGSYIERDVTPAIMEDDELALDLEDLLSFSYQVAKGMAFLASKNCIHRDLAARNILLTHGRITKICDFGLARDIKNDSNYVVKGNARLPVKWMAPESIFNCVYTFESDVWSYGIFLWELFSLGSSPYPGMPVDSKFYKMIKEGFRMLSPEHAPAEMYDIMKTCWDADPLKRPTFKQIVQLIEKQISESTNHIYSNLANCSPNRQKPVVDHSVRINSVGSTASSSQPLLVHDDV
Assay [11] shares this target. The settings on record: at 1 µM.
For assay [12], the system named is Mast/stem cell growth factor receptor Kit (Homo sapiens), P10721 [D816V]. The settings on record: at 0.1 µM.
Assay [13] shares this test system. The settings on record: at 1 µM.
The test system of assay [14] is Mast/stem cell growth factor receptor Kit (Homo sapiens), P10721 [T670I]. The settings on record: at 0.1 µM.
Assay [15] has the same test system. The settings on record: at 1 µM.
Assay [16] concerns Mast/stem cell growth factor receptor Kit (Homo sapiens), P10721 [V560G]. The settings on record: at 0.1 µM.
For assay [17] the test system is unchanged. The settings on record: at 1 µM.
The target in assay [18] is Tyrosine-protein kinase Lck (Homo sapiens) (UniProt P06239). The settings on record: at 0.1 µM.
Sequence of Tyrosine-protein kinase Lck (Homo sapiens) (P06239 2-509 limits assumed): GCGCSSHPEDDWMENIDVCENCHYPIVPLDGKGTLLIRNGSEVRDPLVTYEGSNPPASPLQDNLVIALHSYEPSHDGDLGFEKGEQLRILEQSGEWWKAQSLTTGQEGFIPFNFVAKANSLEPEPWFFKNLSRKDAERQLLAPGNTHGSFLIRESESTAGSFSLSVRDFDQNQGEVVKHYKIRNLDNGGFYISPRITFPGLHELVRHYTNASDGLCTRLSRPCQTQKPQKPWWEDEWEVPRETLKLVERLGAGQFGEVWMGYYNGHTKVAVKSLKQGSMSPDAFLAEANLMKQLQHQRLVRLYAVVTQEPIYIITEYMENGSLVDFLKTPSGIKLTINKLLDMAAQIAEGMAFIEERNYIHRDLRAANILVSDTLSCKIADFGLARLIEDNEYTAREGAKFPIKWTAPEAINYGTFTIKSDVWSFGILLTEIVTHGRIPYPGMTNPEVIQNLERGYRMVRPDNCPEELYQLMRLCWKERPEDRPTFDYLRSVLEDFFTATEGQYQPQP
For assay [19] the target is unchanged. The settings on record: at 1 µM.
Assay [20] has as its target Leukocyte tyrosine kinase receptor (Homo sapiens) (UniProt P29376). The settings on record: at 0.1 µM.

In general, inhibition refers to the drop in the measured response relative to a control, in per cent.

With `c1ccc(Cc2nc3ccc(Nc4ncnc5ccccc45)cc3[nH]2)cc1`, the inhibition is 1.07% in assay [1]; 1.47% in assay [2]; 5.36% in [3]; 1.11% in assay [4]; 1.7% in assay [5]; -1.75% in assay [6]. The inhibition in assay [7] stood at 2.4%; in [8] it was 2.38%; in assay [9], 5.81%; in assay [10] it was 6.44%; in assay [11], 11.5%; in assay [12], 2.6%. For the same molecule, the inhibition in assay [13] came out at 7.57%; in assay [14], 5.98%; in assay [15], 3.71%; in [16] it was 2.34%; in assay [17] it was 5.96%; in assay [18], 2.08%. Further, the inhibition in [19] stood at 9.45%; in assay [20] it was 2.98%.
As for `O=S(=O)(CCOCc1ccc(-c2ccc3ncnc(Nc4ccc(OCc5cccc(F)c5)c(Cl)c4)c3c2)o1)c1ccccc1`, the inhibition turned out to be 1% in assay [1]; 1.54% in assay [2]; 2.21% in [3]; 0.38% in assay [4]; 0.42% in assay [5]; 0.16% in [6]. Further, the inhibition was 2.6% in assay [7]; 1.71% in assay [8]; 8% in assay [9]; 1.81% in assay [10]; 0.51% in [11]; 0.43% in assay [12]. The inhibition is -1.83% in assay [13]; 5.11% in [14]; 0.78% in assay [15]; -1.47% in assay [16]; -2.4% in assay [17]; 1.96% in assay [18]. Besides, the inhibition in assay [19] was 3.4%; in [20], 2.35%.
In the case of `CCS(=O)(=O)c1ccc(OC)c(Nc2nccc(N(C)c3ccc4c(C)n[nH]c4c3)n2)c1`, the inhibition is 1.96% in assay [1]; 3.52% in assay [2]; 5.13% in assay [3]; 1.45% in assay [4]; -0.31% in assay [5]; -1.93% in assay [6]. Also, the inhibition in [7] was -1.6%; in assay [8], 78.7%; in assay [9], 76.8%; in assay [10] it was 44.2%; in assay [11] it was 88.5%; in [12], 6.18%. Besides, the inhibition in assay [13] stood at 23.9%; in assay [14] it was 5.56%; in assay [15], 6.79%; in assay [16], 0.4%; in assay [17], 11.8%; in [18] it was 26.2%. The figures for the inhibition in assay [19] and in assay [20] were 60.2% and 7.51%, respectively.
With `Cc1ccc(NC(=O)CC2CC2)cc1-c1ccc(C(=O)NCC2CC2)cc1`, the inhibition in [1] was 1.47%; in assay [2] it was 1.27%; in assay [3], 6.97%; in assay [4], 1.47%; in [5] it was 5.47%; in [6], -0.78%. In addition, the inhibition in assay [7] was found to be 2.17%; in assay [8], 9.88%; in [9] it was 12.3%; in [10], 3.18%; in assay [11], 5.34%; in assay [12], 4%. Moreover, the inhibition is 3.9% in assay [13]; 2.39% in [14]; 3.24% in [15]; 1.38% in assay [16]; 2.75% in assay [17]; 1.18% in [18]. Besides, the inhibition in assay [19] turned out to be 3.82%; in assay [20], 4.18%.
Consider `[O-][S+]1CCN(Cc2ccc(-c3ccc4ncnc(Nc5ccc(OCc6ccccc6)c(Cl)c5)c4c3)o2)CC1`, for which the inhibition in assay [1] is 1.13%; in assay [2] it was 1.27%; in [3], 2.62%; in [4], 0.66%; in assay [5], -0.25%; in assay [6] it was -1.01%. In addition, the inhibition in assay [7] was -0.24%; in assay [8] it was 0.96%; in assay [9] it was 4%; in [10], 1.98%; in [11] it was 0.65%; in [12] it was -2.21%. Also, the inhibition in [13] was -2.37%; in assay [14], 4.79%; in [15] it was 4.66%; in assay [16], -1.31%; in [17], -1.84%; in assay [18], 1.46%. Besides, the inhibition is 5.8% in assay [19] and 2.41% in [20].
Consider `COc1ccc2ncnc(Nc3ccc(OCc4ccccc4)cc3)c2c1`, for which the inhibition was 1.7% in assay [1]; 1.35% in [2]; 3.3% in assay [3]; 1.02% in assay [4]; 0.06% in [5]; 0.27% in assay [6]. Further, the inhibition worked out at 0.67% in [7]; 1.51% in [8]; 3% in assay [9]; 3.24% in [10]; 9.52% in assay [11]; 2.81% in [12]. Also, the inhibition in assay [13] was 0.98%; in [14], 0.74%; in assay [15], 2.49%; in [16] it was -1.68%; in assay [17] it was 0.69%; in assay [18], 1.39%. Moreover, the values for the inhibition in assay [19] and in assay [20] were 7.05% and 2.27%, respectively.
